# From PubChem BioAssay AID651661 (Broad Institute, 2012)
# Among all 350,000 compounds or so, about 2,300 (0.66%) were called active. The full list was thinned out, with actives kept by preference. A number with no mark means an inactive call.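 Rule for the calls: active = mean inhibition of at least 50% after viability correction, with every replicate also passing that limit; inconclusive = mean reaches 50% but only one of two replicates passes; inactive = the rest.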
# Assay: blockers of EWS/Fli transcriptional output – A673 cells, NR0B1 luciferase, luminescence, MLPCN library, primary screen (AID 651661);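 note: firefly luciferase signal divided by Alamar Blue viability fluorescence both relative to DMSO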
# Details: A673 NR0B1-luciferase reporter, viability-normalised; at 12.6 µM; stronger effect = higher value
row,Structure (SMILES),inhibition
1,COc1cc(SC)ccc1C(=O)Nc1nc(C)cs1,76.2% (active)
2,O=C(C1CC(=O)N(C2CCCCC2)C1)N1CCN(c2ccccc2)CC1 (stereo not drawn),2.44%
3,C[C@@H]1CN([C@@H](C)CO)S(=O)(=O)c2ccc(C#Cc3cccnc3)cc2O[C@@H]1CN(C)C(=O)CN(C)C,12.9%
4,Cc1nnc(NC(=O)CSc2nccn2-c2cccc(C)c2C)s1,60.5% (active)
5,C#Cc1cc(N2CCN(C(=O)c3ccoc3)CC2)n2nc(-c3cccc(Cl)c3)cc2n1,53% (active)
6,CC(C)(C)[S@](=O)N1Cc2cc(C(=O)N3CCCCC3)nc(-c3cccc(Br)c3)c2[C@@H]1CCO,0.582%
7,COC(=O)C[C@H]1CC[C@H]2[C@@H](COc3ccc(NC(=O)Nc4cccc(F)c4)cc3C(=O)N2C)O1,-0.36%
8,O=C(O)C(=Cc1ccc([N+](=O)[O-])cc1)CCc1ccccc1,5.5%
9,C[C@H]1CN([C@@H](C)CO)C(=O)Cc2cc(NS(=O)(=O)c3ccccc3)ccc2O[C@H]1CN(C)Cc1ccc(C(=O)Nc2ccccc2N)cc1,-7.96%
10,C[C@@H]1CN([C@H](C)CO)C(=O)c2cc(NC(=O)C3CCCCC3)ccc2O[C@@H]1CN(C)CC1CCCCC1,1.73%
11,Cc1ccc(S(=O)(=O)NC[C@H]2CC[C@@H]3[C@@H](CN3Cc3ccccc3C(=O)O)O2)cc1,4.08%
12,COc1cc(/C=C(/NC(=O)c2ccc(Cl)cc2Cl)C(=O)O)cc(OC)c1OC,11.1%
13,COc1ccc(NC(=O)C2(C)Cc3c(-c4cccc(NC(C)=O)c4)ccnc3O2)cc1OC (stereo not drawn),12.4%
14,COc1cccc2c1C(=O)c1c(O)c3c(c(O)c1C2=O)CC(O)(C(C)=NNC(=O)c1ccc(Cl)c(Cl)c1)CC3OC1CC(N)C(O)C(C)O1 (stereo not drawn),63.6% (active)
15,COc1ccc(CNS(=O)(=O)c2cc(Br)ccc2Br)cc1,-12%
16,CCCN(C)C[C@@H]1OCc2cnnn2CCCC(=O)N([C@H](C)CO)C[C@@H]1C,0.738%
17,O=C(C[C@@H]1C[C@@H]2c3cc(NS(=O)(=O)c4ccc(F)cc4)ccc3O[C@@H]2[C@@H](CO)O1)N1CCOCC1,-1.95%
18,CCNC(=O)Nc1ccc2c(c1)C(=O)N(C)[C@@H]1CC[C@@H](CC(=O)NC3CCCCC3)O[C@H]1CO2,6.61%
19,CCOc1cc2[nH]c(=S)n(Cc3ccc(C(=O)N4CCN(C)CC4)cc3)c(=O)c2cc1OCC,67.5% (active)

row,Structure (SMILES),inhibition
1,Cc1ccccc1S(=O)(=O)N1C[C@@H]2N[C@H](C1)C2c1ccc(-c2cccc(C(=O)N(C)C)c2)cc1 (stereo partly drawn),-5.91%
2,CCN(CC)CCNC(=O)c1ccc(NC(=O)c2cc(-c3ccncc3)nc3ccccc23)cc1,8.49%
3,COc1ccc2c3c(n(C)c2c1)[C@H](CO)N(S(=O)(=O)c1ccc(C)cc1)CC31CN(C(=O)c2ccccn2)C1,-3.69%
4,CNC[C@H]1Oc2cc(C#CC3CCCC3)ccc2S(=O)(=O)N([C@H](C)CO)C[C@@H]1C,3.9%
5,C[C@H]1CN([C@@H](C)CO)C(=O)c2cc(C3=CCCC3)cnc2O[C@@H]1CN(C)Cc1cccnc1,-9.75%
6,O=C(C[C@H]1C[C@@H]2c3cc(NC(=O)c4cccnc4)ccc3O[C@@H]2[C@@H](CO)O1)NCc1ccccc1F,6.33%
7,CCn1c(C(O)c2cc(OC)ccc2OC)nc2ccccc21 (stereo not drawn),-24.1%
8,Cc1nnc(NC(=O)C(c2ccccc2)c2ccccc2)s1,11.8%
9,C[C@H](CO)N1C[C@H](C)[C@@H](CN(C)CC2CC2)OCCCC[C@H](C)Oc2ccc(NC(=O)Cc3ccccc3)cc2C1=O,32%
10,O=[N+]([O-])/C=C/c1ccc2c(ccn2Cc2ccccc2)c1,68.6% (active)
11,O=C1C=CC(=O)N1c1ccc(N2CCCCC2)cc1,70% (active)
12,CCCCCCCCn1c2c(c(=N)c3c1CCC3)CCCC2,55.8% (active)
13,C[C@H]1CN([C@@H](C)CO)C(=O)Cc2cc(NC(=O)CCCCCC(=O)Nc3ccccc3N)ccc2O[C@@H]1CN(C)Cc1ccncc1,-9.64%
14,COc1ccc2c3c(n(C)c2c1)[C@H](CO)NCC31CCN(C(=O)Nc2ccccc2F)CC1,9.22%
15,COc1cccc(S(=O)(=O)N[C@H]2CC[C@H](CCN)O[C@H]2CO)c1,-10.4%
16,C[C@@H]1CN([C@@H](C)CO)C(=O)CCCn2cc(nn2)CO[C@@H]1CN(C)Cc1cccc(O)c1,8.82%
17,CO[C@@H]1CN(C)C(=O)c2cc(NC(=O)C3CC3)ccc2OC[C@@H](C)N(C(=O)c2ccncc2)C[C@H]1C,2.15%
18,CCNC(=O)[C@H]1[C@H](CO)[C@H]2Cn3c(ccc(-c4cccc(OC)c4)c3=O)[C@H]2N1Cc1nccs1,2.22%
19,CC(C)OC(=O)N(C)C[C@@H]1OCc2ccccc2-c2c(n(C)c3ccccc23)C(=O)N([C@H](C)CO)C[C@H]1C,8.3%
